In PubChem BioAssay (EPA / NIEHS):
“And” between values parts separate entries of the source, which are not always exact repeats. Identical values can stand only once. The source holds several records for some structures; these can differ, active in one and inactive in another. The source made the active and inactive calls. Rule for the calls: active = hit-call score of the fitted dose curve at least 0.9, where 1 is the maximum; inactive = score below 0.9.

How the values were obtained:
[1] = ATG_CRE_CIS: Attagene CIS-FACTORIAL HepG2 Assay for human cAMP Responsive Element (CRE) binding protein 3 (AID 2282926); details: HepG2 CRE cis-reporter, Attagene multiplexed mRNA; actives raise or lower the signal
Summary of the method: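 Human liver HepG2, transient MRTU transfection, 24 h compound exposure. Total RNA → oligo(dT) RT → PCR → 6-FAM primer extension → HpaI cut → CE. Activity called both directions vs DMSO.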

[2] = biological target: CCAAT/enhancer-binding protein beta (Homo sapiens) (UniProt P17676); experiment: ATG_C_EBP_CIS: Attagene CIS-FACTORIAL HepG2 Assay for human CCAAT/Enhancer Binding Protein (C/EBP) beta (AID 2282927); details: HepG2 Attagene cis-factorial transcription factor reporter; actives raise or lower the signal
Chain of CCAAT/enhancer-binding protein beta (Homo sapiens) (P17676 whole entry, looked up, the tested form may be a part): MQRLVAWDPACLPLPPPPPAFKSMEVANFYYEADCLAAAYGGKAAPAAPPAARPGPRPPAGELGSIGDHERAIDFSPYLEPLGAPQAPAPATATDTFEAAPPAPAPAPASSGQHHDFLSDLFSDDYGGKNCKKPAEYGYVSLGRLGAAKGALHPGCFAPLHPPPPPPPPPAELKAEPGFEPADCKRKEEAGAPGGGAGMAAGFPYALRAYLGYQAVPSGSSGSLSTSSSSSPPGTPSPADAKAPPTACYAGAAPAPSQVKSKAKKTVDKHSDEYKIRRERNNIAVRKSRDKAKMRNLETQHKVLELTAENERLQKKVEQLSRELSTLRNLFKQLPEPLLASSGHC
Summary of the method: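 Chemical-treated HepG2 cells (24 h) bearing cis-regulated reporter constructs were processed for total RNA, then reverse transcription, PCR amplification, fluorescent primer extension and fragment analysis; gain- and loss-of-signal were fitted against DMSO.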

[3] = ATG_CMV_CIS: Attagene CIS-FACTORIAL HepG2 Assay for human CMV (Internal Marker) (AID 2282928); details: HepG2 CMV promoter reporter, transcription factor profiling; actives raise or lower the signal;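 note: endpoint acts as a background internal control marker rather than a target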
Summary of the method: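 Cell system: HepG2, transiently transfected multiple reporter units under cis promoters. Exposure: 24 h. Detection: RT-PCR, FAM labeling, HpaI digestion, capillary electrophoresis. Analysis: bidirectional, DMSO baseline.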

[4] = APR_HepG2_MitoMembPot_72hr: Apredica 72-hour HepG2 Assay for Mitochondrial Membrane Potential (AID 2282917); details: imaging, actives raise or lower the signal
Summary of the method: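 HepG2 cells exposed 72 h to compounds at 0.39–200 uM (0.5% v/v DMSO, duplicates); MitoTracker Red CMXRos 250 nM loaded 30 min before 3.7% formaldehyde fixation, imaged by HCS fluorescence. Bidirectional fit versus DMSO.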

[5] = APR_HepG2_P-H2AX_24hr: Apredica 24-hour HepG2 Assay for H2AX Phosphorylation (AID 2282920); details: high-content imaging, actives raise or lower the signal
Summary of the method: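 HepG2, 24 hr, cpd 0.39–200 uM (10 conc, duplicate), DMSO 0.5% v/v final. Fix 3.7% formaldehyde, Triton X-100 permeabilize, anti-phospho-H2A.x 1:200 + Hoechst 2 ug/mL. Imaged, bidirectional fit vs DMSO.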

[6] = APR_HepG2_StressKinase_24hr: Apredica 24-hour HepG2 Assay for Stress Kinase (AID 2282922); details: HepG2 stress kinase (phospho-c-Jun) imaging, actives raise or lower the signal
Summary of the method: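 HepG2 cells exposed 24 hr to compound at 0.39–200 uM (10 concentrations, duplicate), 0.5% v/v DMSO final. Fixed in 3.7% formaldehyde, permeabilized with Triton X-100, immunolabeled for phospho-c-Jun with Hoechst 33342; HCS fluorescence imaging, bidirectional fit versus DMSO.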

[7] = APR_HepG2_p53Act_72hr: Apredica 72-hour HepG2 Assay for p53 Activation (AID 2282923); details: high-content imaging, actives raise or lower the signal;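 note: average cellular p53 protein immunofluorescence intensity in HepG2 cells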
Procedure: APR_HepG2_72hr is a cell-based, multiplexed-readout assay that uses HepG2, a human liver cell line, with measurements taken at 72 hours after chemical dosing in a 384-well plate.APR_HepG2_p53Act_72hr is one of 10 assay component(s) measured or calculated from the APR_HepG2_72hr assay. It is designed to make measurements of dna content, a form of viability reporter, as detected with fluorescence intensity signals by HCS Fluorescent Imaging technology.Data from the assay component APR_HepG2_p53Act_72hr was analyzed into 1 assay endpoint. This assay endpoint, APR_HepG2_p53Act_72hr, was analyzed with bidirectional fitting relative to DMSO as the negative control and baseline of activity. Using a type of viability reporter, measures of protein for gain or loss-of-signal activity can be used to understand the signaling at the pathway-level as they relate to the gene TP53. Furthermore, this assay endpoint can be referred to as a primary readout, because this assay has produced multiple assay endpoints where this one serves a signaling function. To generalize the intended target to other relatable targets, this assay endpoint is annotated to the dna binding intended target family, where the subfamily is tumor suppressor.
Cells were treated with dimethyl sulfoxide (DMSO) as a solvent control at a final concentration of 0.5% v/v or with compounds in DMSO with a resulting final DMSO concentration of 0.5% v/v. Compound treatment was done at concentrations of 0.39, 0.78, 1.56, 3.12, 6.24, 12.5, 25, 50, 100, and 200 uM in duplicate on each plate. Cells were treated with compounds for 1, 24, or 72 hr. Carbonyl […] m-chloro-phenylhydrazone (CCCP) and taxol were used as positive controls for mitochondrial function and cytoskeletal stability, respectively; DMSO served as the negative control for this experiment. Cells were fixed by the direct addition of 50 uL formaldehyde in Hank's Balanced Salt Solution (HBSS) to a final concentration of 3.7%. After incubation in the fixation medium for 30 min at room temperature (293-298 K), cells were rinsed twice with HBSS and treated with cell permeabilization buffer (16 uL of 0.5% Triton X-100) for 10 min at room temperature (293-298 K) before labeling. For mitochondrial membrane potential and mitochondrial measurements, pre-fixed cells were incubated with 50 uL of MitoTracker Red CMXRos (Invitrogen) at a concentration of 250 nM for 30 min before fixation. In the remaining cases, post-fixed cells were labeled by incubation with a multiplexed mixture of primary antibodies in HBSS for 60 min at room temperature (293-298 K) to detect immunoreactivity of c-Jun (1:500), phospho-histone H3 (1:100), phospho-histone H2A.x (1:200), p53 (1:400), alpha-tubulin (1:200) and Hoechst 33342 (2 ug/mL). […]

[8] = APR_HepG2_MitoMass_72hr: Apredica 72-hour HepG2 Assay for Mitochondrial Mass (AID 2282924); details: high-content imaging, actives raise or lower the signal;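 note: MitoTracker Red CMXRos stain intensity per cell imaged as mitochondrial mass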
Summary of the method: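 HepG2 cells were exposed for 72 hr to compounds at 0.39–200 uM (ten concentrations, duplicate, 0.5% v/v DMSO final). Live cells were stained with 250 nM MitoTracker Red CMXRos for 30 min, then fixed in 3.7% formaldehyde and imaged by HCS fluorescence.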

[9] = APR_HepG2_MicrotubuleCSK_72hr: Apredica 72-hour HepG2 Assay for Microtubule CSK Stabilty (AID 2282919); details: HepG2 microtubule cytoskeleton, high-content imaging, actives raise or lower the signal
Summary of the method: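 HepG2 human liver cells were dosed for 72 h at ten concentrations from 0.39 to 200 uM in duplicate (0.5% v/v DMSO final). Fixed, permeabilized cells were immunostained for alpha-tubulin (Cy5) with a Hoechst counterstain and imaged at 20x.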

[10] = APR_HepG2_NuclearSize_72hr: Apredica 72-hour HepG2 Assay for Nuclear Size (AID 2282925); details: high-content imaging, actives raise or lower the signal
Summary of the method: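 HepG2 cells were exposed to compounds at ten concentrations from 0.39 to 200 uM (duplicate, 0.5% DMSO final) for 72 hr. After fixation in 3.7% formaldehyde, nuclei were stained with Hoechst 33342 (2 ug/mL) and imaged at 20x.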

Measured: AC50

CCCCCCCCCCCC[N+](C)(C)Cc1ccccc1
active: [1] 19.5 µM | [2] 18 µM | [3] 14.5 µM
inactive: [1] | [2] | [3]

CCCCN(C)C
inactive: [1] | [2] | [3]

CS(=O)(=O)c1ccc([C@@H](CC2CCCC2)C(=O)Nc2cnccn2)cc1Cl
active: [3] 136 µM
not listed: [1] | [9] | [10]
inactive: all other assays above

CN(Cc1cnc2nc(N)nc(N)c2n1)c1ccc(C(=O)N[C@@H](CCC(=O)O)C(=O)O)cc1
active: [4] 19.8 µM
not listed: [7]
inactive: all other assays above

O=C(c1ccccc1)c1ccccc1
active: [7] 0.304 µM
not listed: [9] | [10]
inactive: all other assays above

CC(=O)CC(C)C
inactive: [1] | [2] | [3]

CCCCC=O
not listed: [7]
inactive: all other assays above

CN(C)c1ccc(C(=C2C=CC(=[N+](C)C)C=C2)c2ccccc2)cc1
inactive: [1] | [2] | [3]
active: [1] 2.56 µM

Cc1ccc(S(=O)(=O)O)cc1
inactive: [1] | [2] | [3]

Clc1ccc2c(Cl)ccnc2c1
inactive: [1] | [2]
active: [3] 57.3 µM

NC(=NCCCCCCN=C(N)/N=C(\N)Nc1ccc(Cl)cc1)/N=C(\N)Nc1ccc(Cl)cc1
active: [1] 24 µM | [2] 24.6 µM | [3] 163 µM and 166 µM
inactive: [1] | [2] | [3]

O=C1c2ccc(O)c(O)c2C(=O)c2c(O)ccc(O)c21
inactive: [1] | [2]
active: [3] 4.28 µM

O=C(Nc1ccc(Cl)c(Cl)c1)c1cc(Cl)cc(Cl)c1O
inactive: [1] | [2] | [3]

O=C1c2ccccc2C(=O)c2c(O)c(O)cc(O)c21
inactive: [1] | [2]
active: [3] 27.3 µM

FC(OC(F)(F)C(F)(F)C(F)(F)F)C(F)(F)F (centres undefined)
inactive: [1] | [2] | [3]

CCCCC(CC)C(=O)O (centres undefined)
inactive: [5] | [6] | [10] | [2] | [3]

CCCCCCCCCCCCCCC
not listed: [1] | [7]
inactive: all other assays above

CCCCCc1ccc(O)cc1
active: [3] 33.4 µM
inactive: [1] | [2]

O=C(CCCN1CCC(O)(c2ccc(Cl)cc2)CC1)c1ccc(F)cc1
active: [4] 51.7 µM | [5] 100 µM | [6] 103 µM | [7] 37.3 µM | [8] 30.8 µM | [1] 52.9 µM | [3] 49.7 µM
inactive: [2]

OCC(CO)(CBr)CBr
inactive: [5] | [6] | [10] | [2] | [3]

COC(=O)C(F)(F)C(F)(F)C(F)(F)F
inactive: [1] | [2] | [3]

Cc1[nH]nc2c1N=C(c1ccccc1Cl)c1cc([N+](=O)[O-])ccc1N2
active: [4] 0.432 µM | [5] 24.9 µM | [6] 19.8 µM | [8] 0.248 µM | [10] 0.325 µM | [3] 1.58 µM
inactive: [9] | [2]

O=C1NS(=O)(=O)c2ccccc21
not listed: [6] | [7]
inactive: all other assays above

N=C(N)c1ccc(OCCCCCOc2ccc(C(=N)N)cc2)cc1
active: [5] 39.7 µM | [8] 11.3 µM | [10] 45.5 µM | [3] 0.781 µM
not listed: [7]
inactive: all other assays above

O=C(NO)c1ccccc1
inactive: [1] | [2]
active: [1] 8.57 µM | [3] 37.2 µM [middle of 4 runs]

CCOC(C)=O
inactive: [1] | [2] | [3]

O=C(O)CCC(F)(F)C(F)(F)C(F)(F)C(F)(F)C(F)(F)F
inactive: [1] | [2] | [3]

Cc1cc(C(C)(C)C)c(O)c(C(C)(C)C)c1
active: [2] 14.6 µM | [3] 25.3 µM and 60 µM
inactive: [1] | [2]

CCCCCCCCCCCCOS(=O)(=O)O
inactive: [4] | [9] | [5] | [6] | [8] | [10]

O=C(CC(=O)C(F)(F)C(F)(F)C(F)(F)F)c1cccs1
inactive: [2]
active: [1] 44.6 µM and 67.1 µM | [2] 66 µM | [3] 50 µM
